High-throughput results from PubChem BioAssay.
GLP-1R agonist = qHTS of GLP-1 Receptor Agonists | Glucagon-like peptide 1 receptor (Homo sapiens), P43220 | HEK293 GLP-1R CRE-luciferase, luminescence, 4-6 h; cells express a hypersensitive GLP-1R form | Potency, µM (highest dose often 45.6 µM), hits mostly activators | hit rate 0.007% among 380,000
Target sequence (P43220 whole entry, looked up): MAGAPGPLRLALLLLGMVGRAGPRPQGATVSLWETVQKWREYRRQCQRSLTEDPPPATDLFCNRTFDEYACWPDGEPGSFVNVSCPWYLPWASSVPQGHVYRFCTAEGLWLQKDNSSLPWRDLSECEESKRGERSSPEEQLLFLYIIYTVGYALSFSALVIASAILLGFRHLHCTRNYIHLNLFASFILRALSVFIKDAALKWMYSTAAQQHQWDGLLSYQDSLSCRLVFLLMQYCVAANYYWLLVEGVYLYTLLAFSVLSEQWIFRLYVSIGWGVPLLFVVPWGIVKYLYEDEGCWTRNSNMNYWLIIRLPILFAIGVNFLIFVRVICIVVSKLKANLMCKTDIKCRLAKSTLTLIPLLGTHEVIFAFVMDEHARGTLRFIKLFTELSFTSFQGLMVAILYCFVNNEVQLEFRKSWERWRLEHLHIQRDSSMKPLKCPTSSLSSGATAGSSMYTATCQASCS
HEK293 tox = qHTS of GLP-1 Receptor Inverse Agonists: Cytotox Screen; HEK293 cAMP-luciferase reporter cells, luminescence, 24 h; Potency, µM (titrated, usually from 38.3 µM), usual class: inhibitors; hit rate 0.13% among 410,000; AID 624418, 2012;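 also: loss of luciferase light is scored as toxicity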
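MLSMR compounds, 24 hr on cells at 37 deg C/5% CO2; luminescence after luciferase reagent (12 min RT). Inhibition counted as the undesired cytotoxic outcome.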
GLP-1R inv ag = qHTS of GLP-1 Receptor Inverse Agonists (Inhibition Mode); Glucagon-like peptide 1 receptor (Homo sapiens), P43220; HEK293 GLP-1R CRE-luciferase, luminescence, 24 h; GLP-1R form is constitutively active; Potency, µM (titrated, usually from 38.3 µM), actives largely listed as inhibitors; hit rate 1.6% among 410,000; AID 624417, 2012; also: nearly all actives have a fitted effect of over 55% in size
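Seeding at 200 cells/uL, 12 h culture, 24 hr compound treatment, then luciferase reagent and a luminescence read; cells are HEK293 stably expressing a constitutively active GLP-1R plus cAMP-responsive luciferase.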
A number is an active result; i = inactive; ? = inconclusive; nt = no result shown; ! = not active in a repeat. A selection: hits, their analogues and other compounds. The true share with any hit is near 1.7%. Calls follow the shape of the dose curve; as a rule, active = well fitted curve in the direction sought with a large enough effect; inconclusive = small, poorly fitted or top-dose-only effect, or another doubt; inactive = no such curve, though single readings can be large; an effect the other way counts as inactive or inconclusive.

SMILES	GLP-1R agonist	HEK293 tox	GLP-1R inv ag
Cc1ccc(S(=O)(=O)N(CC(=O)Nc2cccc([N+](=O)[O-])c2)C2CCCCC2)cc1	i	i	11µM
CN1CCC(N(C)C(=O)c2sc3cc(F)ccc3c2Cl)CC1	i	i	7.08µM
OCc1ccnc2c(O)cccc12	i	?	8.91µM
CSc1nc(-c2ccccc2)nc(N2CCN(C)CC2)c1C(C)=O	i	i	3.2µM
CCOc1ccc(NC(=O)c2cccc(-n3cnnn3)c2)cc1	i	i	i
CC(NC(=O)c1ccc([N+](=O)[O-])o1)C12CC3CC(CC(C3)C1)C2 (stereo not drawn)	i	i	i
CC(Sc1nnc(CN2CCCC2)n1Cc1ccccc1)C(=O)Nc1ccc(F)cc1 (stereo not drawn)	i	i	?
CCOc1cc(/C=C/C(=O)c2ccc(O)cc2)ccc1OCC(=O)N(C)C	i	?	?
CCN(CC)CCNc1nc(-n2nc(C)cc2C)nc2sc3c(c12)CC(C)(C)OC3	i	?	4.47µM
CN(CC(=O)Nc1ccc(N2CCOCC2)cc1)C(=O)Cc1ccccc1	i	i	i
O=C(NCCc1cn2ccccc2n1)c1cc(COc2ccc3ncccc3c2)on1	i	i	13µM
CCc1ccc(C(C#N)=CC=Cc2ccccc2)cc1	i	i	?
CC(C)N(Cc1ccccc1)C(=O)CCS(=O)(=O)c1ccc2c(c1)oc(=O)n2C	i	i	i
Cn1nnnc1SCC1=C(C(=O)O)N2C(=O)[C@@H](NC(=O)[C@H](OC=O)c3ccccc3)[C@H]2SC1	i	nt	nt
Cc1cc(C)cc(NC(=O)c2cc3c(=O)n(Cc4ccco4)ccc3nc2C)c1	nt	i	i
COCc1c(C(=O)N2CCN(Cc3c(F)cccc3Cl)CC2)oc2ccccc12	i	i	10µM
O=C1N(c2ccccc2C(F)(F)F)O[C@]1(c1ccccc1)C1CCCC1	i	i	i
COc1ccc(-n2c(=O)c3ccccc3n(Cc3ccccc3C)c2=O)c(OC)c1	nt	i	i
CCSc1ncc(Cl)c(C(=O)N2CCN(c3ccccc3OC)CC2)n1	nt	i	?
O=C(CC1N=C2c3ccccc3N=C(SCc3ccccc3Cl)N2C1=O)NCc1cccs1 (stereo not drawn)	nt	i	i
Cc1cccc(Cn2c(SCc3ccc(C(=O)N4CCCCCC4)cc3)nc3ccncc32)c1	nt	i	?
CC(C)c1ccc(CNNC(=O)c2ccccc2)cc1	i	i	i
CC(C)(C)OC(=O)N1CCC(c2c(C(=O)NCC3CCN(C4CCCC4)C3)cnn2-c2ccccc2)CC1 (stereo not drawn)	i	i	?
CCCS(=O)(=O)NC(=O)C1(C)CCN(C(=O)c2ccc(OC)cc2)C1 (stereo not drawn)	i	i	i
COc1ncnc2c1ncn2CCCNCC(c1ccccc1)c1ccccc1	i	i	i
SMILES	GLP-1R agonist	HEK293 tox	GLP-1R inv ag
CCN1CCN(Cc2ccc(NC(=O)c3cc(NC(=O)c4cnnc5ccccc45)cc(OC)c3)cc2C(F)(F)F)CC1	i	?	8.9µM!
NS(=O)(=O)c1ccc(CNC(=S)Nc2ccc(F)c(Cl)c2)cc1	i	i	?
COc1ccc(F)cc1C(=O)C1CCCN(Cc2c(C)n(C)n(-c3ccccc3)c2=O)C1 (stereo not drawn)	i	i	i
Cc1cccc(Nc2ncc(NC(=O)c3cccc(F)c3)c(Nc3cccc(C)c3)n2)c1	nt	i	?
CCOc1ccccc1NC(=O)CSc1ccc([N+](=O)[O-])cc1	i	i	i
O=c1c2ccccc2sc2c(CO)ccc(NCCN3CCCCC3)c12	i	7.9µM	10µM
C/C(Cc1ccccc1)=N\NC(=O)CNC(=O)c1ccc(Cl)cc1	i	i	i
Cc1cccc(/C=C2\Sc3ccc(C(=O)NCC4CCCO4)cc3N(C)C2=O)c1 (stereo not drawn)	i	i	13µM
O=C(c1ccncc1)N1N=C(c2ccc(Br)cc2)CC1c1ccccc1O (stereo not drawn)	i	i	?
CC(C)(C)N(Cc1ccccc1)C(=O)c1cc2ccccc2o1	i	i	2.2µM
COc1ccc(Cn2cc(CN3CC(N4CCN(CCN(C)C)CC4)CS3(=O)=O)nn2)cc1 (stereo not drawn)	i	i	i
O=C(c1ccccc1)N1N=C(c2ccccc2)CC1c1ccccc1O (stereo not drawn)	i	i	11.2µM
Cc1ccc(NC(=O)Cn2nnc(C(=O)NCc3ccc4c(c3)OCO4)c2N)cc1Cl	nt	i	i
COc1cccc(NC(=O)C2CCCN2S(=O)(=O)c2ccc3nc(-c4ccccc4)[nH]c3c2)c1 (stereo not drawn)	i	?	?
CCCCc1ccc(-n2nc3ccc(NC(=O)c4cc5ccccc5o4)cc3n2)cc1	nt	i	i
Cc1cccc(OCCCCn2c(C3CC(=O)N(c4ccc(C)cc4C)C3)nc3ccccc32)c1 (stereo not drawn)	nt	i	13µM
CC(C)[N+](C)(C)CC(O)COc1cccc2ccccc12 (stereo not drawn)	i	nt	nt
